From PubChem BioAssay AID1159580 (chemical genetic matrix, 2015)
Hit rate of the full screen: of about 5,500 compounds, about 2,000 (36%) were called active. About 18% were inconclusive and are not listed. No stated cut-off is given here; in the data, active means normalized growth mostly below about 0.91 (no sharp cut-off); inconclusive means no clear call, values can overlap the other calls; inactive means mostly above about 0.92. The list shows a part of the results.

Experiment: chemical genetic growth profiling, strain panel (AID 1159580);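 further: tested at 20 µM; growth read once vehicle control cultures reached saturation at 30 °C; 1 = growth at the plate median or of vehicle wells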
Conditions: growth OD
[1] = S. cerevisiae deletion strains, locus YAL013W, strain DEP1, stronger effect = lower value
[2] = S. cerevisiae deletion strains, locus YBR229C, strain ROT2, stronger effect = lower value
[3] = S. cerevisiae deletion strains, locus YCL061C, strain MRC1, stronger effect = lower value
[4] = S. cerevisiae deletion strains, locus YDL101C, strain DUN1, stronger effect = lower value
[5] = S. cerevisiae deletion strains, locus YDR150W, strain NUM1, stronger effect = lower value
[6] = S. cerevisiae deletion strains, locus YEL061C, strain CIN8, stronger effect = lower value
[7] = S. cerevisiae deletion strains, locus YGR078C, strain PAC10, stronger effect = lower value
[8] = S. cerevisiae deletion strains, locus YHR030C, strain SLT2, stronger effect = lower value
[9] = S. cerevisiae deletion strains, locus YHR087W, strain rtc3, stronger effect = lower value
[10] = S. cerevisiae deletion strains, locus YJL187C, strain SWE1, stronger effect = lower value
[11] = S. cerevisiae deletion strains, locus YJR043C, strain POL32, stronger effect = lower value
[12] = S. cerevisiae deletion strains, locus YJR075W, strain HOC1, stronger effect = lower value
[13] = S. cerevisiae deletion strains, locus YLR039C, strain RIC1, stronger effect = lower value
[14] = S. cerevisiae deletion strains, locus YLR058C, strain SHM2 (second series), stronger effect = lower value
[15] = S. cerevisiae deletion strains, locus YLR085C, strain ARP6, stronger effect = lower value
[16] = S. cerevisiae deletion strains, locus YLR262C, strain YPT6, stronger effect = lower value
[17] = S. cerevisiae deletion strains, locus YML094W, strain GIM5, stronger effect = lower value
[18] = S. cerevisiae deletion strains, locus YMR219W, strain ESC1, stronger effect = lower value
[19] = S. cerevisiae deletion strains, locus YMR263W, strain SAP30, stronger effect = lower value
[20] = S. cerevisiae deletion strains, locus YNL153C, strain GIM3, stronger effect = lower value
[21] = S. cerevisiae deletion strains, locus YNL298W, strain CLA4 (second series), stronger effect = lower value
[22] = S. cerevisiae deletion strains, locus YNL322C, strain KRE1, stronger effect = lower value
[23] = S. cerevisiae deletion strains, locus YNR030W, strain Alg12, stronger effect = lower value
[24] = S. cerevisiae deletion strains, locus YOL006C, strain TOP1, stronger effect = lower value
[25] = S. cerevisiae deletion strains, locus YPL055C, strain LGE1, stronger effect = lower value
[26] = S. cerevisiae deletion strains, locus YPL241C, strain CIN2, stronger effect = lower value
[27] = S. cerevisiae deletion strains, locus YPR135W, strain CTF4, stronger effect = lower value
[28] = S. cerevisiae strains, strain wild type, stronger effect = lower value

Measured: normalized growth

N#CCCN(CC1CCCO1)C(=S)Nc1cc(C(F)(F)F)cc(C(F)(F)F)c1 (stereo not given)
active: [23] 0.829 | [26] 0.797
inactive: [1] 1.01 | [2] 0.965 | [3] 0.994 | [4] 0.991 | S. cerevisiae deletion strains, locus YDL134C, strain PPH21, stronger effect = lower value 0.95 | [5] 0.953 | [6] 0.982 | [7] 0.985 | [8] 0.882 | [9] 0.979 | [10] 1 | [11] 0.938 | [12] 0.918 | S. cerevisiae deletion strains, locus YKL190W, strain CNB1, stronger effect = lower value 1.02 | [13] 0.86 | [14] 1.01 | [15] 0.85 | [16] 0.908 | [17] 0.888 | [18] 0.996 | [19] 0.978 | [20] 1 | [21] 0.985 | [22] 1 | [24] 0.903 | [25] 0.866 | [27] 0.827 | [28] 1.02

O=C(NCc1ccc(Cl)c(Cl)c1)c1cccnc1OCC(F)(F)F
inactive: S. cerevisiae deletion strains, locus YAR019C, strain CDC15, stronger effect = lower value 0.956 | S. cerevisiae deletion strains, locus YBL105C, strain PKC1, stronger effect = lower value 0.951 | S. cerevisiae deletion strains, locus YBR135W, strain CKS1, stronger effect = lower value 0.947 | S. cerevisiae deletion strains, locus YBR136W, strain MEC1, stronger effect = lower value 0.97 | S. cerevisiae deletion strains, locus YBR160W, strain CDC28, stronger effect = lower value 0.961 | S. cerevisiae deletion strains, locus YDL017W, strain CDC7, stronger effect = lower value 0.955 | S. cerevisiae deletion strains, locus YDL028C, strain MPS1, stronger effect = lower value 0.97 | [4] 0.958 | S. cerevisiae deletion strains, locus YDL108W, strain KIN28, stronger effect = lower value 0.947 | S. cerevisiae deletion strains, locus YDL132W, strain cdc53, stronger effect = lower value 0.952 | S. cerevisiae deletion strains, locus YDL214C, strain PRR2, stronger effect = lower value 0.971 | S. cerevisiae deletion strains, locus YDR052C, strain DBF4, stronger effect = lower value 0.971 | S. cerevisiae deletion strains, locus YDR054C, strain cdc34, stronger effect = lower value 0.958 | S. cerevisiae deletion strains, locus YDR226W, strain ADK1, stronger effect = lower value 0.967 | S. cerevisiae deletion strains, locus YDR477W, strain SNF1, stronger effect = lower value 0.974 | S. cerevisiae deletion strains, locus YER123W, strain YCK3, stronger effect = lower value 0.949 | S. cerevisiae deletion strains, locus YER133W, strain GLC7, stronger effect = lower value 0.961 | S. cerevisiae deletion strains, locus YFL009W, strain cdc4, stronger effect = lower value 0.966 | S. cerevisiae deletion strains, locus YFL029C, strain CAK1, stronger effect = lower value 0.955 | S. cerevisiae deletion strains, locus YFR003C, strain YPI1, stronger effect = lower value 0.949 | S. cerevisiae deletion strains, locus YFR019W, strain FAB1, stronger effect = lower value 0.97 | S. cerevisiae deletion strains, locus YFR028C, strain CDC14, stronger effect = lower value 0.947 | S. cerevisiae deletion strains, locus YGR040W, strain KSS1, stronger effect = lower value 0.965 | S. cerevisiae deletion strains, locus YGR052W, strain FMP48, stronger effect = lower value 1.02 | S. cerevisiae deletion strains, locus YGR092W, strain DBF2, stronger effect = lower value 0.932 | [8] 1.04 | S. cerevisiae deletion strains, locus YHR079C, strain IRE1, stronger effect = lower value 1.03 | S. cerevisiae deletion strains, locus YHR082C, strain KSP1, stronger effect = lower value 1.06 | S. cerevisiae deletion strains, locus YHR205W, strain SCH9, stronger effect = lower value 0.95 | S. cerevisiae deletion strains, locus YIL147C, strain SLN1, stronger effect = lower value 0.958 | S. cerevisiae deletion strains, locus YJL095W, strain BCK1, stronger effect = lower value 1.02 | S. cerevisiae deletion strains, locus YJL128C, strain PBS2, stronger effect = lower value 0.9 | S. cerevisiae deletion strains, locus YJL157C, strain FAR1, stronger effect = lower value 0.973 | S. cerevisiae deletion strains, locus YJR016C, strain ILV3, stronger effect = lower value 0.965 | S. cerevisiae deletion strains, locus YJR066W, strain TOR1 (second series), stronger effect = lower value 0.972 | S. cerevisiae deletion strains, locus YJR066W, strain TOR1, stronger effect = lower value 1.07 | S. cerevisiae deletion strains, locus YKL048C, strain ELM1, stronger effect = lower value 0.951 | S. cerevisiae deletion strains, locus YKL067W, strain YNK1, stronger effect = lower value 0.955 | S. cerevisiae deletion strains, locus YKL101W, strain HSL1, stronger effect = lower value 0.968 | S. cerevisiae deletion strains, locus YKL193C, strain SDS22, stronger effect = lower value 0.951 | S. cerevisiae deletion strains, locus YKL203C, strain TOR2, stronger effect = lower value 1.04 | S. cerevisiae deletion strains, locus YLR113W, strain HOG1, stronger effect = lower value 0.891 | S. cerevisiae deletion strains, locus YLR133W, strain CKI1, stronger effect = lower value 0.965 | S. cerevisiae deletion strains, locus YLR403W, strain SFP1, stronger effect = lower value 0.978 | S. cerevisiae deletion strains, locus YML070W, strain DAK1, stronger effect = lower value 0.944 | S. cerevisiae deletion strains, locus YMR001C, strain CDC5, stronger effect = lower value 0.937 | S. cerevisiae deletion strains, locus YMR205C, strain PFK2 (second series), stronger effect = lower value 0.958 | S. cerevisiae deletion strains, locus YMR277W, strain FCP1, stronger effect = lower value 0.947 | S. cerevisiae deletion strains, locus YNL006W, strain LST8, stronger effect = lower value 0.968 | S. cerevisiae deletion strains, locus YNL020C, strain ARK1, stronger effect = lower value 0.968 | S. cerevisiae deletion strains, locus YNL161W, strain CBK1, stronger effect = lower value 0.971 | S. cerevisiae deletion strains, locus YNL183C, strain NPR1, stronger effect = lower value 0.99 | S. cerevisiae deletion strains, locus YNL207W, strain RIO2, stronger effect = lower value 0.968 | S. cerevisiae deletion strains, locus YNL222W, strain SSU72, stronger effect = lower value 0.953 | S. cerevisiae deletion strains, locus YNL307C, strain MCK1 (second series), stronger effect = lower value 0.957 | S. cerevisiae deletion strains, locus YOL078W, strain AVO1, stronger effect = lower value 0.963 | S. cerevisiae deletion strains, locus YOL136C, strain PFK27, stronger effect = lower value 0.968 | S. cerevisiae deletion strains, locus YOR061W, strain CKA2, stronger effect = lower value 0.945 | S. cerevisiae deletion strains, locus YOR119C, strain RIO1, stronger effect = lower value 1.01 | S. cerevisiae deletion strains, locus YOR231W, strain MKK1, stronger effect = lower value 1.03 | S. cerevisiae deletion strains, locus YOR329C, strain SCD5, stronger effect = lower value 0.969 | S. cerevisiae deletion strains, locus YPL031C, strain PHO85, stronger effect = lower value 0.97 | S. cerevisiae deletion strains, locus YPL153C, strain RAD53, stronger effect = lower value 0.968 | S. cerevisiae deletion strains, locus YPL204W, strain HRR25, stronger effect = lower value 0.971 | S. cerevisiae deletion strains, locus YPL209C, strain IPL1, stronger effect = lower value 0.968 | S. cerevisiae deletion strains, locus YPL256C, strain CLN2, stronger effect = lower value 0.995 | S. cerevisiae deletion strains, locus YPR025C, strain CCL1, stronger effect = lower value 0.964 | S. cerevisiae deletion strains, locus YPR106W, strain ISR1, stronger effect = lower value 0.961 | S. cerevisiae deletion strains, locus YPR111W, strain DBF20, stronger effect = lower value 0.958 | S. cerevisiae deletion strains, strain NNK1, stronger effect = lower value 0.959 | S. cerevisiae deletion strains, strain TSCII, stronger effect = lower value 0.958

CN(C)C=Nc1ncccc1OCc1ccc(Cl)c(Cl)c1
inactive: [1] 0.973 | [2] 0.989 | [3] 0.945 | [4] 0.951 | [5] 0.851 | [6] 0.951 | [7] 0.964 | S. cerevisiae deletion strains, locus YGR229C, strain SMI1, stronger effect = lower value 0.967 | [9] 1.04 | [10] 0.959 | [11] 0.951 | [12] 1 | [13] 1.05 | [14] 1 | [16] 1.05 | [17] 0.923 | [18] 0.987 | [19] 0.963 | [20] 0.94 | [22] 0.978 | [23] 0.926 | [25] 0.995 | [26] 0.888 | [27] 0.756
active: [8] 0.47 | [15] 0.722 | [21] 0.788 | [24] 0.563 | [28] 0.878
